Hit rate of the full screen: of about 5,500 compounds, about 2,000 (36%) were called active. Inconclusive results (about 18%) are left out. No stated cut-off is given here; in the data, active means normalized growth mostly below about 0.91 (no sharp cut-off); inconclusive means no clear call, values can overlap the other calls; inactive means mostly above about 0.92. The list shows a part of the results.
Assay: chemical genetic growth profiling, strain panel (AID 1159580);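 further: tested at 20 µM; growth read once vehicle control cultures reached saturation at 30 °C; 1 = growth at the plate median or of vehicle wells; lower values mean less growth of the strain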
Conditions: S. cerevisiae deletion strains, growth OD

Measured: normalized growth

CC(=O)OC1CCC2(O)CC1(C)CCC1C2CC1(C)C (stereo not given)
inactive: locus YAL021C, strain ccr4, active compounds read low 1 | locus YAL026C, strain drs2, active compounds read low 1.05 | locus YAL030W, strain snc1, active compounds read low 1.02 | locus YBL061C, strain skt5, active compounds read low 1.02 | locus YBR009C, strain hhf1, active compounds read low 1.03 | locus YBR021W, strain FUR4, active compounds read low 1 | locus YBR023C, strain chs3, active compounds read low 1.02 | locus YBR171W, strain sec66, active compounds read low 1.03 | locus YBR229C, strain ROT2, active compounds read low 0.949 | locus YBR231C, strain swc5, active compounds read low 1.05 | locus YBR279W, strain paf1, active compounds read low 1.01 | locus YCL011C, strain gbp2, active compounds read low 1.03 | locus YCL016C, strain dcc1, active compounds read low 1.02 | locus YCL029C, strain bik1, active compounds read low 0.974 | locus YCL061C, strain MRC1, active compounds read low 1.02 | locus YCL069W, strain vba3, active compounds read low 1.03 | locus YCR088W, strain abp1, active compounds read low 1.02 | locus YDL005C, strain med2, active compounds read low 1.02 | locus YDL035C, strain GPR1, active compounds read low 0.958 | locus YDL040C, strain nat1, active compounds read low 1.02 | locus YDL074C, strain BRE1, active compounds read low 0.989 | locus YDL101C, strain DUN1, active compounds read low 0.992 | locus YDL185W, strain tfp1, active compounds read low 0.968 | locus YDL192W, strain arf1, active compounds read low 0.981 | locus YDR001C, strain nth1, active compounds read low 1.02 | locus YDR069C, strain doa4, active compounds read low 1.03 | locus YDR101C, strain arx1, active compounds read low 0.973 | locus YDR137W, strain rgp1, active compounds read low 0.988 | locus YDR159W, strain sac3, active compounds read low 1.06 | locus YDR162C, strain NBP2, active compounds read low 0.938 | locus YDR195W, strain ref2 1.01 | locus YDR297W, strain sur2, active compounds read low 1.01 | locus YDR318W, strain mcm21, active compounds read low 0.977 | locus YDR334W, strain swr1, active compounds read low 1.03 | locus YDR335W, strain msn5, active compounds read low 1.04 | locus YDR388W, active compounds read low 0.965 | locus YDR392W, strain spt3, active compounds read low 0.955 | locus YDR502C, strain sam2, active compounds read low 1.02 | locus YEL003W, strain gim4, active compounds read low 1.04 | locus YEL037C, strain rad23, active compounds read low 1.02 | locus YEL061C, strain CIN8 (second series), active compounds read low 1.03 | locus YER015W, strain faa2, active compounds read low 1.02 | locus YER016W, strain bim1, active compounds read low 1.03 | locus YER110C, active compounds read low 0.973 | locus YER111C, strain swi4, active compounds read low 1.02 | locus YER155C, strain BEM2 (second series), active compounds read low 1.05 | locus YER155C, strain BEM2, active compounds read low 0.982 | locus YER167W, strain BCK2, active compounds read low 0.975 | locus YFR010W, strain ubp6, active compounds read low 1.04 | locus YGL078C, strain dbp3, active compounds read low 1.02 | locus YGL086W, strain mad1, active compounds read low 0.996 | locus YGL167C, strain pmr1, active compounds read low 1.02 | locus YGL173C, strain kem1, active compounds read low 1.04 | locus YGL227W, strain vid30, active compounds read low 1.03 | locus YGL240W, strain doc1, active compounds read low 1.03 | locus YGL248W, strain PDE1, active compounds read low 1.01 | locus YGL253W, strain hxk2, active compounds read low 1.07 | locus YGR135W, strain pre9, active compounds read low 1.07 | locus YGR229C, strain SMI1, active compounds read low 0.914 | locus YGR252W, strain gcn5, active compounds read low 1.05 | locus YHR013C, strain ard1, active compounds read low 1.03 | locus YHR027C, strain rpn1, active compounds read low 1.02 | locus YHR079C, strain IRE1 (second series), active compounds read low 0.982 | locus YHR094C, strain hxt1, active compounds read low 0.976 | locus YHR129C, strain ARP1, active compounds read low 0.988 | locus YHR142W, strain chs7, active compounds read low 1.03 | locus YHR200W, strain rpn10, active compounds read low 0.999 | locus YIL066C, strain RNR3, active compounds read low 0.961 | locus YIL073C, strain SPO22, active compounds read low 1.03 | locus YIL125W, strain kgd1, active compounds read low 0.986 | locus YIR030C, strain dcg1, active compounds read low 0.972 | locus YJL092W, strain hpr5, active compounds read low 1.03 | locus YJL095W, strain BCK1 (second series), active compounds read low 1.04 | locus YJL095W, strain BCK1, active compounds read low 1.02 | locus YJL115W, strain asf1, active compounds read low 1.01 | locus YJL129C, strain trk1, active compounds read low 1.01 | locus YJL134W, strain LCB3, active compounds read low 0.974 | locus YJL154C, strain vps35, active compounds read low 1.03 | locus YJL164C, strain tpk1, active compounds read low 1 | locus YJL166W, strain qcr8, active compounds read low 1.03 | locus YJL168C, strain set2, active compounds read low 0.991 | locus YJL187C, strain SWE1 (second series), active compounds read low 1.01 | locus YJL187C, strain SWE1, active compounds read low 1.03 | locus YKL009W, strain mrt4, active compounds read low 0.976 | locus YKL068W, active compounds read low 0.984 | locus YKL085W, strain MDH1 (second series), active compounds read low 0.979 | locus YKL085W, strain MDH1, active compounds read low 0.979 | locus YKL160W, strain elf1, active compounds read low 1.01 | locus YKL190W, strain CNB1, active compounds read low 0.981 | locus YKR001C, strain vps1, active compounds read low 0.977 | locus YKR026C, strain gcn3, active compounds read low 1.03 | locus YKR091W, strain srl3, active compounds read low 1.02 | locus YLL001W, strain dnm1, active compounds read low 1 | locus YLL026W, active compounds read low 1.01 | locus YLL041C, strain sdh2, active compounds read low 1.02 | locus YLR027C, strain aat2, active compounds read low 1.05 | locus YLR039C, strain RIC1, active compounds read low 0.945 | locus YLR058C, strain SHM2, active compounds read low 0.978 | locus YLR102C, strain apc9, active compounds read low 0.996 | locus YLR221C, strain rsa3, active compounds read low 1.05 | locus YLR258W, strain gsy2, active compounds read low 1.04 | locus YLR262C, strain YPT6 (second series), active compounds read low 1.03 | locus YLR268W, strain sec22, active compounds read low 0.943 | locus YLR320W, strain mms22, active compounds read low 1.05 | locus YLR330W, strain CHS5, active compounds read low 0.987 | locus YLR342W, strain FKS1 (second series), active compounds read low 0.97 | locus YLR342W, strain FKS1, active compounds read low 1.02 | locus YLR357W, strain rsc2, active compounds read low 1.03 | locus YLR370C, strain arc18, active compounds read low 1.02 | locus YLR371W, strain rom2, active compounds read low 1.02 | locus YLR384C, strain iki3, active compounds read low 1.01 | locus YLR418C, strain cdc73, active compounds read low 1.04 | locus YML016C, strain PPZ1, active compounds read low 0.974 | locus YML032C, strain rad52, active compounds read low 0.985 | locus YML120C, strain ndi1, active compounds read low 0.999 | locus YML124C, strain tub3, active compounds read low 0.982 | locus YMR058W, strain fet3, active compounds read low 1.04 | locus YMR078C, strain ctf18, active compounds read low 0.997 | locus YMR125W, strain sto1, active compounds read low 0.998 | locus YMR129W, active compounds read low 1.02 | locus YMR205C, strain PFK2, active compounds read low 1.04 | locus YMR223W, strain ubp8, active compounds read low 1.02 | locus YMR231W, strain pep5, active compounds read low 1.02 | locus YMR263W, strain SAP30, active compounds read low 0.984 | locus YMR307W, strain GAS1, active compounds read low 0.926 | locus YNL067W, strain RPL9B, active compounds read low 1.01 | locus YNL071W, strain lat1, active compounds read low 1.03 | locus YNL209W, strain ssb2, active compounds read low 1.01 | locus YNL233W, strain BNI4, active compounds read low 1.05 | locus YNL248C, strain rpa49, active compounds read low 1.03 | locus YNL250W, strain rad50, active compounds read low 0.956 | locus YNL271C, strain bni1, active compounds read low 0.991 | locus YNL298W, strain CLA4, active compounds read low 0.967 | locus YNL307C, strain MCK1, active compounds read low 1.01 | locus YNL322C, strain KRE1 (second series), active compounds read low 1.01 | locus YNR049C, strain mso1, active compounds read low 1.05 | locus YNR052C, strain pop2, active compounds read low 1.04 | locus YOL006C, strain TOP1, active compounds read low 0.973 | locus YOL012C, strain htz1 0.722 | locus YOL147C, strain pex11, active compounds read low 0.985 | locus YOR001W, strain rrp6, active compounds read low 1.06 | locus YOR061W, strain CKA2, active compounds read low 0.957 | locus YOR069W, strain VPS5, active compounds read low 0.983 | locus YOR070C, strain gyp1, active compounds read low 1.03 | locus YOR080W, strain dia2, active compounds read low 1.02 | locus YOR083W, strain WHI5, active compounds read low 1.06 | locus YOR106W, strain vam3, active compounds read low 1.02 | locus YOR136W, strain idh2, active compounds read low 0.992 | locus YOR144C, strain elg1, active compounds read low 0.988 | locus YOR184W, strain ser1, active compounds read low 0.909 | locus YOR265W, strain rbl2, active compounds read low 1.02 | locus YOR270C, strain vph1, active compounds read low 1.13 | locus YOR290C, strain snf2, active compounds read low 1.03 | locus YOR316C, strain cot1, active compounds read low 0.992 | locus YPL051W, strain arl3, active compounds read low 1.01 | locus YPL055C, strain LGE1, active compounds read low 0.932 | locus YPL078C, strain atp4, active compounds read low 1 | locus YPL106C, strain sse1, active compounds read low 0.991 | locus YPL240C, strain hsp82, active compounds read low 1.02 | locus YPL241C, strain CIN2, active compounds read low 0.997 | locus YPR119W, strain clb2, active compounds read low 0.989 | locus YPR141C, strain kar3, active compounds read low 0.977 | locus YPR163C, strain tif3, active compounds read low 0.989 | locus YPR167C, strain met16, active compounds read low 0.993 | strain wtn01, active compounds read low 0.958
